This passage reports Potency and outcome results from PubChem BioAssay (Tox21).

Test [1] is described as follows: qHTS assay to identify small molecule antagonists of the estrogen receptor alpha (ER-alpha) signaling pathway using the BG1 cell line in the presence of 0.1 nM 17-beta-estradiol - cell viability counter screen (AID 1259241). Further: nearly all actives have a fitted effect of over 40% in size. In outline:
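Cytotoxicity counter-screen: live-cell protease activity measured by fluorescence (30 min reagent step) in the same wells. Cells were VM7Luc4E2 with endogenous ER-alpha and ERE-driven luciferase, treated 22 hr at 37C alongside 0.1 nM 17beta-estradiol final.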
(In general: Quantitative high-throughput screening tests each substance at several concentrations.)

A short description of test [2]: qHTS assay to identify small molecule antagonists of the androgen receptor (AR) signaling pathway using the MDA cell line in the presence of 0.5 nM R1881 - cell viability counter screen (AID 1259242). Further: nearly all actives have a fitted effect of over 45% in size. In outline:
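qHTS format. MDA-kb2 (MMTV-luc, AR/GR responsive) + cpd + 0.5 nM R1881 final, 16 hr 37C/0% CO2 → CellTiter-Fluor 30 min → fluorescence intensity.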

The nature of test [3]: qHTS assay to identify small molecule HDAC inhibitors (AID 1259364).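 Further: wild-type HCT-116 cells with endogenous class I/II HDAC activity; top concentration of the series differs between compounds; nearly all actives have a fitted effect of over 45% in size.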 In a few lines:
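Quantitative high-throughput format: overnight-seeded HCT-116 cells got compounds for 2 hr at 37C; HDAC-Glo I/II reagent added, 30 min RT, luminescence measured.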

A short description of test [4]: qHTS assay to identify small molecule HDAC inhibitors - cell viability counter screen (AID 1259365). Further: series mostly up to about 92 µM; nearly all actives have a fitted effect of over 50% in size. In a few lines: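 CellTiter-Glo luminescence (30 min, room temperature) reported viability after a 2 h compound exposure at 37 C. Cells: wild-type HCT-116, 1,500 per well, seeded the night before.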
Test [5] is described as follows: qHTS assay to identify small molecule agonists of the sonic hedgehog signaling (Shh) pathway - cell viability counter screen (AID 1259366). Further: nearly all actives have a fitted effect of over 50% in size. In outline: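 Cytotoxicity counter screen: CellTiter-Fluor reagent added after 23 h compound exposure, then 1 h at 37C and fluorescence read. Cells were 3T3 Gli1-Luc, seeded 2,000 per well and dosed 4 h post-plating.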
Test [6] in a line: qHTS assay to identify small molecule antagonists of the sonic hedgehog signaling (Shh) pathway - cell viability counter screen (AID 1259367). Further: nearly all actives have a fitted effect of over 55% in size. In a few lines:
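Viability was read by CellTiter-Fluor fluorescence in the same wells, reagent added 23 hr into compound treatment and incubated 1 hr at 37C. The 3T3 Gli1-Luc reporter cells (2,000/well) received conditioned medium after compound and ran 24 hr.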

Test [7] is described as follows: qHTS assay to identify small molecule agonists of the sonic hedgehog signaling (Shh) pathway (AID 1259368; calls by dose curve;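 further: NIH/3T3-derived 3T3Gli1-Luc cells carrying a stable Gli1-driven firefly luciferase reporter; series mostly up to about 92 µM; nearly all actives have a fitted effect of over 15% in size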). In a few lines: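 Quantitative high-throughput format using a Gli1-driven firefly luciferase reporter line derived from NIH/3T3 cells. After a 24 hr compound treatment at 37 C and 5% CO2, luminescence reported Gli1 response element activity.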
Test [8] in a line: qHTS assay to identify small molecule antagonists of the sonic hedgehog signaling (Shh) pathway (AID 1259369; calls by dose curve; further: nearly all actives have a fitted effect of over 45% in size; further: potency means the concentration at half of the fitted maximal effect). In a few lines:
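Stable Gli1-Luc reporter NIH/3T3 clone; quantitative HTS in stimulated mode with conditioned medium. Luminescence measured after 24hr compound treatment at 37 C.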

Test [9] deals with Estrogen receptor beta (Homo sapiens) (UniProt Q92731). Nature of the test: qHTS assay to identify small molecule agonists of the estrogen receptor beta (ER-beta) signaling pathway (AID 1259377; active means well fitted activation curve with a large enough effect in the signal ratio in the repeat runs, not every such curve was filed as active; the % refers to the signal ratio). In a few lines:
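Ratiometric beta-lactamase FRET read-out came after 2 h substrate loading at room temperature. It followed 16 h compound treatment at 37C of GripTite HEK293T cells carrying a UAS-bla reporter, plated in 2% charcoal-stripped FBS medium.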

Test [10] in a line: qHTS assay to identify small molecule agonists of the androgen receptor (AR) signaling pathway in the presence of an antagonist - cell viability counter screen (AID 1259379).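 Further: MDA-kb2 human breast cancer cells carrying an MMTV luciferase reporter; series mostly up to about 92 µM; nearly all actives have a fitted effect of over 25% in size.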 In outline:
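Nilutamide-containing (3.0uM final) MDA-kb2 cultures, 3,000 cells/well, were treated with compounds across 15 concentrations. After 16 hr at 37C with no CO2, cell viability was determined by CellTiter-Fluor fluorescence in the luciferase assay wells.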

Test [11] is described as follows: qHTS assay to identify small molecule agonists of the estrogen receptor beta (ER-beta) signaling pathway - cell viability counter screen (AID 1259380). Further: nearly all actives have a fitted effect of over 30% in size. In outline:
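Steps: plate ER-beta-UAS-bla HEK293T cells, rest 6 hr; add compounds in DMSO; incubate 16 hr at 37C, 5% CO2; add FRET substrate 2 hr; add CellTiter-Glo, wait 30 min at room temperature; read luminescence.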

Test [12] is described as follows: qHTS assay to identify small molecule antagonists of the estrogen receptor beta (ER-beta) signaling pathway - cell viability counter screen (AID 1259382).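 Further: HEK293T cells carrying ER-beta-UAS-bla reporter stimulated with estradiol; series mostly up to about 92 µM; nearly all actives have a fitted effect of over 55% in size.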 In outline:
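Viability is scored by CellTiter-Glo luminescence (30 min, room temperature) in ER-beta-UAS-bla HEK293T wells already read for reporter fluorescence. Compound exposure lasts 16 hr at 37C alongside 1nM 17-beta-estradiol in charcoal-stripped serum medium.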

A short description of test [13]: qHTS assay to identify small molecule agonists or antagonists of the thyroid stimulating hormone receptor (TSHR) signaling pathway - wild type cell line counter screen (AID 1259384; calls by dose curve). In a few lines:
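Counter screen in untransfected Hek293: compounds (15-point titration, triplicate) plus phosphodiesterase inhibitor Ro20-1724 added after 18 h plating; 30 min RT. Intracellular cAMP via competitive d2/cryptate immunoassay, 1 h incubation.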

The target of test [14] is Thyrotropin receptor (Homo sapiens) (UniProt P16473). Nature of the test: qHTS assay to identify small molecule antagonists of the thyroid stimulating hormone receptor (TSHR) signaling pathway (AID 1259385; calls by dose curve; further: nearly all actives have a fitted effect of over 20% in size). In a few lines:
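Antagonist mode: compound-treated TSHR-expressing HEK293 cells were stimulated with 1.5 ng/mL TSH (final) in presence of Ro20-1724 for 30 min at RT. HTRF cAMP detection after 1 h; each compound tested at 15 concentrations, triplicate.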

Test [15] in a line: qHTS assay to identify small molecule agonists of the estrogen receptor alpha (ER-alpha) signaling pathway in the presence of an antagonist - cell viability counter screen (AID 1259386).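 Further: series mostly up to about 92 µM; cells exposed to compounds for 22 h at 37 °C before the viability read; nearly all actives have a fitted effect of over 30% in size.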 In a few lines: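 In this counter screen, compound effects on VM7Luc4E2 viability were tested in the presence of the antagonist ICI-182,780 at 10.0nM final. Compounds were dosed at 15 concentrations, exposure lasted 22hr, and the CellTiter-Fluor signal was read.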

Test [16] concerns the target Estrogen receptor (Homo sapiens) (UniProt P03372). Nature of the test: qHTS assay to identify small molecule antagonists of the estrogen receptor alpha (ER-alpha) signaling pathway using the BG1 cell line in the presence of 0.1 nM 17-beta-estradiol (AID 1259244). Further: nearly all actives have a fitted effect of over 50% in size. In a few lines:
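Reporter is a stably transfected luciferase under four estrogen responsive elements in VM7Luc4E2 cells expressing native full-length ER-alpha; inhibition of 0.1 nM (final) 17beta-estradiol-driven signal over 22 h is read by luminescence.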

For test [17] the target is unchanged. Nature of the test: qHTS assay to identify small molecule agonists of the estrogen receptor alpha (ER-alpha) signaling pathway in the presence of an antagonist (AID 1259383; calls by dose curve; further: top concentration of the series differs between compounds; nearly all actives have a fitted effect of over 15% in size). In outline:
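Readout was ERE-driven luciferase luminescence in VM7Luc4E2 cells, which express full-length ER-alpha endogenously. Compounds were tested at 15 concentrations for 22hr alongside 10.0nM ICI-182,780 (final concentration).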

Test [18] can be described thus: qHTS assay to identify small molecule phospholipidosis (PLD) inducers (AID 1259344; active means well fitted curve in the direction sought with a large enough effect; an effect the other way counts as inactive or inconclusive). In outline: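 Phospholipid accumulation was scored by imaging: fixed, Hoechst-counterstained HepG2 cells stained with LipidTOX Red after 24 h compound exposure at 37 C. Read-outs were pit count and pit intensity per well or per cell, with amiodarone and DMSO controls.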
Test [19] concerns the target Estrogen receptor beta (Homo sapiens) (UniProt Q92731). Nature of the test: qHTS assay to identify small molecule antagonists of the estrogen receptor beta (ER-beta) signaling pathway (AID 1259378; active means well fitted inhibition curve with a large enough effect in the signal ratio in the repeat runs, not every such curve was filed as active; the % refers to the signal ratio). In a few lines:
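Antagonist mode: compounds added to beta-lactamase reporter HEK293T ER-beta-UAS cells stimulated with E2 (1nM final), 16 hr at 37C. LiveBLAzer B/G FRET substrate, 2 hours room temperature, fluorescence read-out.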

The structures appear in SMILES notation. Records with an inconclusive call do not appear. Active and inactive are the calls of the source. Unless noted, the call rests on the fitted dose curve; in most records, active means well fitted curve in the direction sought with a large enough effect in the repeat runs; inconclusive means weak or mixed curves; inactive means no such curve, though single readings can be large; an effect the other way counts as inactive or inconclusive.

Thyrotropin receptor (Homo sapiens), sequence (P16473 whole entry, looked up): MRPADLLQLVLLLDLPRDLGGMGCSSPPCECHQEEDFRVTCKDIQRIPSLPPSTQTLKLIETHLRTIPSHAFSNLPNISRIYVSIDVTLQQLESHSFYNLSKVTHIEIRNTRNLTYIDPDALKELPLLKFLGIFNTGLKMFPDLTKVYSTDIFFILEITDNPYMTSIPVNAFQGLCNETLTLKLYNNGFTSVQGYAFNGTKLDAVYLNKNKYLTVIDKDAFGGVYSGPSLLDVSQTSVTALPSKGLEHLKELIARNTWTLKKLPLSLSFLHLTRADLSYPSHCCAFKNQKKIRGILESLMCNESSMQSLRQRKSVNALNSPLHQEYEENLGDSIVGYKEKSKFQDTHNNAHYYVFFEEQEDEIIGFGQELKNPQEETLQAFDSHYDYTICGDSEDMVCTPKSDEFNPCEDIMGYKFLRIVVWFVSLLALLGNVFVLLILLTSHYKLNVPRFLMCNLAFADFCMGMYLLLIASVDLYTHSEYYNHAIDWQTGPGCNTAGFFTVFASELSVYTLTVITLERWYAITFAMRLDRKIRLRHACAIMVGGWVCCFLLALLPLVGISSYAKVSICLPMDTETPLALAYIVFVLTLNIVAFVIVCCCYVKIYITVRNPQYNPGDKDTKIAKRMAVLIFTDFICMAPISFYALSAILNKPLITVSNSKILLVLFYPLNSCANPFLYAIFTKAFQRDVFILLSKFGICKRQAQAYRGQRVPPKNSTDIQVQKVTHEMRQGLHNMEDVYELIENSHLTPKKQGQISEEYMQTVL
Estrogen receptor (Homo sapiens), sequence (P03372 whole entry, looked up): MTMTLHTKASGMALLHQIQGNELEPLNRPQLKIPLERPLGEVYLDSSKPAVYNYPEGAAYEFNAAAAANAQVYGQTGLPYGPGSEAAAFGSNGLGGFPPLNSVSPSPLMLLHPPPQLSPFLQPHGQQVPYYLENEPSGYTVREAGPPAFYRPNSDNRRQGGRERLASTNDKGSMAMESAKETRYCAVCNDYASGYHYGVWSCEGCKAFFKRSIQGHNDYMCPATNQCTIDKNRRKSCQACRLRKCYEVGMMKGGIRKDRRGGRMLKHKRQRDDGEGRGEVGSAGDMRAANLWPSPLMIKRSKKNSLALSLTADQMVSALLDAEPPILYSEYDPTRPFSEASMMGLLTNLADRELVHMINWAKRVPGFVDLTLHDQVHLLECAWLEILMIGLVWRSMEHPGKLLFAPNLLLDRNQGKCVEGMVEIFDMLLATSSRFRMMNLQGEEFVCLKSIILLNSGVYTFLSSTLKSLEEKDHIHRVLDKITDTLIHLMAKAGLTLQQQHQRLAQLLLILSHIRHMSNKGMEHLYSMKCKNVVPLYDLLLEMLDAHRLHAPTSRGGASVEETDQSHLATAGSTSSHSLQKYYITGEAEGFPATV
Estrogen receptor beta (Homo sapiens), sequence (Q92731 whole entry, looked up): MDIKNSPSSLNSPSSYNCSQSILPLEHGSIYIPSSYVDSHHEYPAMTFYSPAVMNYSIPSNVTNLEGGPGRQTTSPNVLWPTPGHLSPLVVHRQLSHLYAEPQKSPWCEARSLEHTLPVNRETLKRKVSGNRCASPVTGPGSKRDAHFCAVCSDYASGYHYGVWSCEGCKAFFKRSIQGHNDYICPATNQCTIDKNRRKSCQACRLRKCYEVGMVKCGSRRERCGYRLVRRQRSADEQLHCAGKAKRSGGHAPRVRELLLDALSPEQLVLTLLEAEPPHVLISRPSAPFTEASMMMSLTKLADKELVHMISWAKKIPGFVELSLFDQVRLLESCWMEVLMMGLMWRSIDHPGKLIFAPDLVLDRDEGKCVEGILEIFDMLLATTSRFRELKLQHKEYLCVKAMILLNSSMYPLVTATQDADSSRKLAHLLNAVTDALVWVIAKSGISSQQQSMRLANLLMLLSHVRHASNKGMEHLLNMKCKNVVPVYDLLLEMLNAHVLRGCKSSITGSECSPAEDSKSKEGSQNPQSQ

On to `C=C(C)CC(C)(C)C`, for which the Potency entry in test [1], in test [2], in [3], in test [4], in test [5] and in [6] was “inactive” throughout. Also, the Potency result in test [7], in [8], in [9], in [10], in test [11] and in [12] was “inactive” each time. The Potency result in [13], in [14] and in test [15] was “inactive” in each case.

Consider `O=C(O)C1=NN(c2ccc(S(=O)(=O)O)cc2)C(=O)C1`, for which the Potency result in [1], in test [2], in test [16], in test [3], in [5] and in test [6] was “inactive” in each case. In addition, the Potency result in test [7], in [8], in [10], in test [11], in test [12] and in test [17] was “inactive” in each case. Moreover, the Potency entry in test [13], in [14] and in [15] was “inactive” in each case.

As to `Brc1ccc(Oc2ccc(Br)cc2)cc1`, the Potency result in test [1], in test [2], in test [3], in test [5], in test [6] and in test [7] was “inactive” throughout. For the same molecule, the Potency result in test [8], in [10], in [11], in test [12], in [13] and in [15] was “inactive” each time.

`OCc1ccc(Cl)cc1Cl`: the Potency result in [1], in test [2], in test [3], in [4], in [5] and in [6] was “inactive” in each case. Besides, the Potency entry in test [7], in test [8], in test [9], in test [10], in [11] and in test [12] was “inactive” throughout. Besides, the Potency result in test [15] is “inactive”. The call in test [18] was inactive.

For the molecule `O=C(O)Cc1c[nH]c2ccccc12`, the Potency result in test [1], in test [2], in test [3], in test [5], in [6] and in test [7] was “inactive” each time. In addition, the Potency result in test [8], in [9], in [19], in test [10], in [11] and in [12] was “inactive” throughout. In addition, the Potency result in [13], in test [14] and in [15] was “inactive” throughout.

Take `CC(COCC(C)OC(=O)c1ccccc1)OC(=O)c1ccccc1` (stereo not drawn): the Potency result in [1], in test [2], in [3], in [4], in [5] and in test [6] was “inactive” each time. The Potency entry in [7], in test [8], in test [9], in test [19], in [10] and in test [11] was “inactive” throughout. Further, the Potency entry in test [12], in [13], in test [14] and in [15] was “inactive” throughout.

Regarding `Oc1ccc(Cc2ccccc2O)cc1`, the Potency entry in [1], in test [2], in [16], in test [3], in test [4] and in test [5] was “inactive” each time. Moreover, the Potency entry in [6], in test [7], in [10], in test [12], in [17] and in test [13] was “inactive” each time. Moreover, the Potency result in test [14] and in [15] was “inactive” in each case. In addition, the Potency in test [8] was 43.3 µM (active).

Take `CCN(CC)CCNC(=O)c1ccc(N)cc1`: the Potency result in test [1], in test [2], in test [3], in test [5], in test [6] and in test [7] was “inactive” throughout. In addition, the Potency result in test [8], in test [9], in test [19], in test [10], in test [11] and in test [12] was “inactive” each time. Further, the Potency entry in test [13], in test [14] and in [15] was “inactive” in each case. Besides, the molecule was classed as inactive in [18].

For `CC(=O)c1nccs1`, the Potency entry in test [1], in test [2], in test [16], in test [3], in test [5] and in test [6] was “inactive” throughout. For the same molecule, the Potency entry in test [7], in test [8], in test [10], in test [11], in test [12] and in [17] was “inactive” throughout. In addition, the Potency result in [13], in test [14] and in test [15] was “inactive” throughout.
